# Test results published in ChEMBL document CHEMBL3988442, “University of Dundee, Small-Polar-MMV Screening Library” (2021).
# About 900 (1.7%) of roughly 53,000 compounds showed an effect of 50% or more. The full list was thinned out, with strong results kept by preference.
# Tested on: Mycobacterium tuberculosis
# Test: Cornell - Phenotypic assay to identify agents that inhibit growth of Mycobacterium tuberculosis
# Format: functional
# Design: scale not given: direction of the effect not stated beside the values
# Details: 10 mM as filed; unlikely as a test dose
row,Structure (SMILES),Percent Effect [%]
1,CCN1CCN(C(C)(C)CNc2nc(C)cc(C3CCC3)n2)CC1,8.458
2,Cc1cc(C2CCC2)nc(N2CCC3(CCNC(=O)CC3)CC2)n1,19.37
3,Cc1ccc(-c2nnc(CCC(=O)N3CCCC3c3ccc[nH]3)o2)cc1 (stereo unspecified),45.95
4,O=C(c1ccco1)N1CCO[C@@H]2CN(c3ccccc3)CC[C@@H]2C1,17.14
5,COc1ccc(C2CC(=O)Nc3nc(N4CCOCC4)sc32)c(OC)c1 (stereo unspecified),45.08
6,Cc1cc(C(C)(O)CNC(=O)C2(C)CCCC2)c(C)o1 (stereo unspecified),32.83
7,CS(=O)(=O)CCn1ccc(NC(=O)Cc2ccccc2F)n1,11.43
8,Cc1cc(NCCCNc2cccnc2)n2nc(C)c(C)c2n1,31.25
9,CCOC(=O)CN1CC(c2nc(-c3ccsc3)no2)C1.O=C(O)C(=O)O,51.67
10,CCOc1cccc2c1OCC(C(=O)NC(C)Cn1cccn1)=C2 (stereo unspecified),7.345
11,COCCO[C@H]1CCN(C(=O)c2cccnc2)[C@H]1Cc1cnn(C)c1.O=C(O)C(F)(F)F,12.42
12,Cc1cc(C)n(-c2cncc(NCCNC(=O)C(C)C)n2)n1,10.14
13,O=C(NC1CCCCC1)c1ccc(Oc2ccc3nncn3n2)cc1,-7.341
14,Cc1nnc(CN(Cc2ccccc2Br)C2CC2)o1,42.91
15,Cc1noc(C)c1-c1nc(N(C)C)ncc1-c1cnccn1,-5.73
16,OCCn1nccc1C1CCN(CCOc2ccccc2Cl)CC1,-31.74
17,Cc1ncsc1CN1C[C@@H]2COC[C@]2(C(=O)NCc2ccccn2)C1.O=C(O)C(F)(F)F.O=C(O)C(F)(F)F,34.64
18,Cc1cc2c(cc1C)OC1(C=C2)CCN(CC(=O)N2CCOCC2)CC1,44.67
19,COc1c(C)cnc(CN(C)C(=O)Nc2ccc3c(c2)CCO3)c1C,65.58
20,Cc1nn(C)c(C)c1CC(=O)N1CCCC(CNS(C)(=O)=O)C1 (stereo unspecified),-13.44
21,CC1CCN(c2ccnc3ccc(Br)cc23)CC1,84.63
22,c1ccc(N2CCOCC3(CCCN(c4nccs4)C3)C2)nc1 (stereo unspecified),23.66

row,Structure (SMILES),Percent Effect [%]
1,Cc1nn(C)c(N(C)C)c1CNCc1ccnc(N2CCOCC2)c1,31.35
2,Cc1ccc(-c2nnc(CN3CCN(c4ccccn4)CC3)o2)cc1,-16.82
3,CCOCCC(=O)Nc1cccc(Oc2ccccn2)c1,-2.089
4,Cc1ccccc1N1CCN(c2cc(N(C)C)ncn2)C(C)C1 (stereo unspecified),75.02
5,CN(CC1COc2ccccc2O1)C(=O)C1=NN(C)C(=O)CC1 (stereo unspecified),21.15
6,O=C(CSCCN1CCOCC1)N1CCCCCC1,-6.957
7,CC(C)NC(=O)[C@@]12CCO[C@@H]1CCN(Cc1ccc3c(c1)OCO3)C2.O=C(O)C(F)(F)F,-5.39
8,Br.Cc1ccc(C(=O)CN(C2=NCCCCC2)c2ccccc2)cc1,29.09
9,CCc1cc(C(C)Nc2nc(-c3cccnc3)nc3c2CNC3)on1 (stereo unspecified),9.073
10,Cc1nc(N(C)C)nc(C)c1NS(=O)(=O)c1ccc(OC(F)(F)F)cc1,21.9
11,Cc1ccc2c(c1)C1(CCNCC1)CN2C(=O)CN(C)C.O=C(O)C(F)(F)F.O=C(O)C(F)(F)F,0.8832
12,Cn1cc(-c2csc(N3CCCCCC3)n2)cn1,18.17
13,CN1CCC2(CC1)C(=O)N(CC1CC1)c1ccccc12.O=C(O)C(F)(F)F,8.295
14,O=C(c1ccc(COc2ccccc2Cl)o1)N1N=CCC1(O)C(F)(F)F (stereo unspecified),1.91
15,COCCS(=O)(=O)c1ncc(CN(C)C)n1Cc1ccccc1,5.309
16,Cc1cc(C(F)F)nn1C(C)C(=O)NCc1nccn1C (stereo unspecified),-1.635
17,CC(C)Cn1ccnc1CNC(=O)N1CCCC1CN1CCOCC1 (stereo unspecified),7.761
18,CC(C)(C)c1ncc(C(=O)NCCNC(=O)c2cccs2)s1,-14.14
19,COCCN1C[C@@H](c2ccccc2)[C@@]2(CCN(CC(=O)N(C)C)C2=O)C1.O=C(O)C(F)(F)F,13.65
20,COc1ccc(NC(=O)Cn2nc(C)c(C)cc2=O)cc1,-2.402
21,COc1ccc(CNC(=O)NC(C)(C(=O)O)c2ccco2)cc1F (stereo unspecified),-25.47
22,Cc1cc(-c2ccccc2Cl)nc(N)n1,22.73

row,Structure (SMILES),Percent Effect [%]
1,CC(C)(C)C(=O)NS(=O)(=O)c1ccc(F)cc1C(F)(F)F,31.3
2,CCOC(=O)c1n[nH]cc1-c1cncn1CCCn1nc(C)cc1C.Cl,25.38
3,CN1CCC(Nc2ccc(Cl)cc2OCC(F)(F)F)C1=O (stereo unspecified),4.127
4,CC(NCc1cc(F)ccc1F)c1ccc(OCC(=O)NC2CC2)cc1 (stereo unspecified),-52.24
5,O=C(COc1coc(CN2CCOCC2)cc1=O)c1ccc(Cl)cc1,4.659
6,Cc1cn2nc(Sc3nnnn3C)sc2n1,-10.32
7,CS(=O)(=O)c1ccccc1-n1cc(NC(=O)CC(F)(F)F)cn1,18.55
8,Cc1nn(CC(C)C)c(N(C)C)c1CNCc1cccnc1N(C)C,34.46
9,CC1CCCCN1C(=O)c1ccc(=O)[nH]n1 (stereo unspecified),-37.74
10,Cc1cccc(CNC(=O)NCC2CCN(Cc3ncc[nH]3)C2)c1 (stereo unspecified),26.47
11,CC(C)c1ncc(CN2CCCC2c2[nH]ncc2C(=O)N(C)C)cn1 (stereo unspecified),-22.16
12,COc1nccnc1-c1cc(NC2CCCC2)nc2[nH]ccc12,101.6
13,CN(C)C(=O)CN1C[C@H]2CN(Cc3cccc(F)c3)C(=O)[C@H]2C1.O=C(O)C(F)(F)F,15.1
14,Cc1ccc(-c2cc(C(=O)NCCC3=CCCCC3)[nH]n2)o1,52.86
15,COc1ccccc1CNC(=O)C1=NN(c2ccc(C)cc2)C(=O)CN1,59.16
16,CC(=O)N1CCC(Cc2cnc(Nc3cc(C)on3)cn2)CC1,-2.54
17,CC(=O)Nc1nc(SCc2ccc3c(c2)OCO3)ns1,6.348
18,Fc1cccc(Nc2nc(N3CCCC3)nc3c2CNCC3)c1,102.5
19,Cn1ccc(NC(=O)CN2CCC(Oc3cnccn3)CC2)n1,-4.083
20,COc1ccc(NC(=O)Cn2nc(C)c(C)cc2=O)c(OC)c1,11.71
21,CCCC(=O)N(CCCN1CCOCC1)c1nc2c(C)c(C)ccc2s1.Cl,69.7
22,CCNc1ncc(C(=O)NCc2cccc(OC(F)(F)F)c2)cn1,27.01

row,Structure (SMILES),Percent Effect [%]
1,Fc1ccc(CNCCn2cccn2)cc1F,-21.78
2,CCc1nnc(NC(=O)c2c3c(nn2C2CCS(=O)(=O)C2)CCC3)s1 (stereo unspecified),-18.44
3,COc1ccc(OCc2cc(C(=O)N3CCSCC3)n[nH]2)c(Cl)c1,54.8
4,Cc1ccccc1CN1CCOC(c2nccc(CN(C)C)n2)C1 (stereo unspecified),-48.65
5,CCN(CC)CCn1c(=O)oc2ccccc21.Cl,61.39
6,Br.Cc1cccc(N(CC(=O)c2ccccc2)C2=NCCCCC2)c1,13.79
7,O=C(Nc1ccnn1C1CCCC1)c1ccc(NC2CC2)nc1,16.19
8,Cl.O=C(NCCO)c1sc2ncccc2c1C1CNCCO1 (stereo unspecified),5.786
9,COc1cc(C(=O)N2CC(Oc3ccccc3Cl)C2)ccn1,25.67
10,Fc1cnc(N2CCOC3(CCN(Cc4cccs4)CC3)C2)nc1.O=C(O)C(F)(F)F.O=C(O)C(F)(F)F,5.693
11,NC(=O)C1CCN(c2nccc(-c3c[nH]nc3C3CCCCC3)n2)CC1,12.19
12,Cc1cc2nc(C(C)C)cc(N3CCN(c4ccc(O)cc4)CC3)n2n1,103.7
13,O=C(c1cnc(-c2cccs2)s1)N1CCCC(n2ccnc2)C1 (stereo unspecified),6.926
14,COCC(=O)N1CCN(C)CC(Cc2cc(N(C)C)ncn2)C1 (stereo unspecified),14.46
15,COc1cc(C2C3=C(COC3=O)Nc3[nH]nc(C)c32)cc(Br)c1O (stereo unspecified),101.5
16,Cc1cc(N(C)CC2COc3ccccc3O2)nc(N)n1 (stereo unspecified),18.45
17,Cc1[nH]n(-c2ccccc2)c2nnc(N)c1-2,107.4
18,CC(C)c1cc(N2CCN(c3ccc(O)cc3)CC2)n2nccc2n1,106.1
19,COc1cccc(/C=C/CCN2CCCN(C(C)=O)CC2)c1,68.14
20,Fc1cccc(N2CCCC3(CN(Cc4cccnc4)CCO3)C2)c1.O=C(O)C(F)(F)F.O=C(O)C(F)(F)F.O=C(O)C(F)(F)F (stereo unspecified),54.92
21,Cc1n[nH]/c(=N\C(=O)c2c3c(nc4onc(C)c24)CCC3)s1,20.11
22,O=C(O)C1CCCN1c1nc(C2CC2)cc(C(F)(F)F)n1 (stereo unspecified),4.747

row,Structure (SMILES),Percent Effect [%]
1,O=C(O)[C@H]1CN(Cc2ccccc2)C[C@@H]1C(=O)c1ccccc1,51.09
2,CCCOc1ccc(Cl)cc1C(=O)N1CCC(n2cncn2)CC1,-8.806
3,Cc1nc(C)n(CC2CN(CC(=O)NC3CCCC3)CCO2)n1 (stereo unspecified),-1.047
4,O=C(CN1CCOCC1)Nc1ccc(C(F)(F)F)cc1Cl,-3.484
5,Cc1ccc(C(O)CNCc2c(C(C)C)nn(C)c2N(C)C)cc1 (stereo unspecified),104.4
6,CCOC(=O)CC(c1ccc(OC)c(OC)c1)c1c(O)n[nH]c1C (stereo unspecified),17.75
7,c1ccc2sc(N3CCC4(CCCN4Cc4ncc[nH]4)CC3)nc2c1,60.65
8,COCC(NC(=O)c1cnc(-c2ccncc2)nc1)c1ccnn1C (stereo unspecified),1.357
9,Cc1cc2nccc(C3CCCN(C(=O)c4ccccc4F)C3)n2n1 (stereo unspecified),8.36
10,O=C(Cc1ccn[nH]1)Nc1cncc(Br)c1O,104.6
11,CC(C)c1ccc(S(=O)(=O)N2CSCC2C(=O)NCC(F)(F)F)cc1 (stereo unspecified),11.48
12,Cc1cc(O)cc(=O)n1CCCC(=O)Nc1n[nH]c2cccc(F)c12,103.9
13,CC(C)NC(=O)Nc1ccc2c(c1)ncn2CC(=O)NCCN(C)C,-20.24
14,COc1ccc(C(=O)NCCNC(=O)c2scnc2Cl)cc1,-54.01
15,NS(=O)(=O)NCc1cc(-c2ccco2)n(CC(F)(F)F)n1,5.494
16,Cn1cc(-c2cnc(N3CCOCC3)nc2)cc1C(=O)O,44.3
17,Cc1nn(CCCNC(=O)C2CCN(S(C)(=O)=O)CC2)c(Cl)c1Cl,51.75
18,CCNC(=O)[C@@H]1C[C@@H](NC(=O)Cc2cc(C)no2)CN1Cc1ccsc1,-13.59
